# SMN2 splice enh = SMN2 splice variant enhancement; HEK293 SMN2-luciferase splicing reporter, luminescence, 30-36 h; Potency, µM (doses to about 46.1 µM), for the others: top-dose activity change, positive = activation, actives largely listed as activators; 210,000 tested, 2.8% active; AID 1458; also: % of control where 0% means no effect; nearly all actives have a fitted effect of over 55% in size
#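 HEK293 cells carry an SMN2 […]–luciferase reporter in which exon 7 inclusion puts luciferase in frame. Cells were plated 10-12 h before compound addition, then incubated 30-36 h at 37C. ONE-Glo luminescence was read; sodium butyrate at 4.5 mM final served as control.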
# ELG1 genotoxic = induces genotoxicity in HEK293T cells with luciferase-tagged ELG1. Potency, µM (top dose mostly 46 µM), for inactives: top-dose activity change, positive = activation, most hits filed as activators. 330,000 tested, 1.3% active. AID 504466. HEK293T ELG1-luciferase reporter, luminescence, 16 h; also: % of control where 0% means no effect; nearly all actives have a fitted effect of over 60% in size
#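 Step 1: seed 2,000 HEK293T ELG1-luciferase cells per well. Step 2: add compound or DMSO, incubate 16 hr at 37 °C. Step 3: ONE-Glo, 30 min at room temperature, read luminescence.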
# Rab9 promoter act = activates the Rab9 promoter; Huh7 Rab9 promoter-luciferase reporter, luminescence, 24 h; Potency, µM (doses to about 9.22 µM), without a hit: at the highest dose activation, negative = inhibition, usual class: activators; 320,000 tested, 2.8% active; also: % of control where 0% means no effect; nearly all actives have a fitted effect of over 60% in size
#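 Huh7 cells stably carrying Rab9 promoter–luciferase reporter, plated 1500 cells/well, compound added after 2 h and incubated 24 h at 37 °C; luciferase luminescence then read after 10 min with detection reagent.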
# FLuc modulator = counter-screen for miR-21 project: firefly luciferase inhibitors or activators. P08659. purified FLuc, Km substrates, luminescence inhibition. Potency, µM (doses to about 57.5 µM), for inactives: at the top dose activity change, negative = inhibition, usual class: inhibitors. 360,000 tested, 6.9% active. AID 588342;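 also: plate controls were vehicle for no effect and reference inhibitor for full effect; nearly all actives have a fitted effect of over 55% in size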
# Target sequence (P08659 whole entry, looked up): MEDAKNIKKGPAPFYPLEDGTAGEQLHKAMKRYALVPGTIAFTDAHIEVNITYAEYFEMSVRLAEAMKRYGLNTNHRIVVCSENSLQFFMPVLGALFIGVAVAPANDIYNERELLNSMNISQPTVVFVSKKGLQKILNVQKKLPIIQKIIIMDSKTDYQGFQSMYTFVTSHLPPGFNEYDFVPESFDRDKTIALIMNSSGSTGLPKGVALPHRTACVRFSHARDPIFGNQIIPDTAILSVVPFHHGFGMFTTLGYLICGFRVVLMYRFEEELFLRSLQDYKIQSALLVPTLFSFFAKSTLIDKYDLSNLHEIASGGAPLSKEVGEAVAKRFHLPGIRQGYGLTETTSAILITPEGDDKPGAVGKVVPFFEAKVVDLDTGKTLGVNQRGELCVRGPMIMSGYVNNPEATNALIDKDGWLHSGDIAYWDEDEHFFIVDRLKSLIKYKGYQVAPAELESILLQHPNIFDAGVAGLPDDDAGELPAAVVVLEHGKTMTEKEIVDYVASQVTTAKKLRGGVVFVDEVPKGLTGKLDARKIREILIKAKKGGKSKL
#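 Biochemical qHTS of compounds, final roughly 60 µM downward over six points, against 10 nM purified firefly luciferase using Km concentrations of substrates (10 uM D-luciferin, 10 uM ATP) in Tris acetate pH 7.5 buffer; luminescence output.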
# NPC1 promoter act = activators of NPC1 promoter | Huh7 NPC1 promoter luciferase reporter, 24 h | Potency, µM (top dose mostly 9.22 µM), for inactives: top-dose activation, actives largely listed as activators | 320,000 tested, 2.4% active | AID 485313; also: % of control where 0% means no effect; nearly all actives have a fitted effect of over 60% in size
#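 Stably transfected Huh7 (NPC1 promoter→luciferase), 1500 cells/well in Opti-MEM + 10% FBS, 2 h settle, then compound 24 h at 37 °C. Luminescence after 10 min with Amplite reagent.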
# * hit, by the source's call; ? = inconclusive; . = no result shown; [ ] = remark or other dose. Hits are enriched below; roughly 7.4% of the tested compounds scored in any of these assays. Calls follow the shape of the dose curve; as a rule, active = well fitted curve in the direction sought with a large enough effect; inconclusive = small, poorly fitted or top-dose-only effect, or another doubt; inactive = no such curve, though single readings can be large; an effect the other way counts as inactive or inconclusive. Potency is read from the fitted curve at half-maximal effect.
SMILES,SMN2 splice enh,ELG1 genotoxic,Rab9 promoter act,FLuc modulator,NPC1 promoter act
CN(C)C(=O)c1ccc(-c2ccc3ncnc(NC4CCNCC4)c3c2)cc1,4.3%,.,.,.,.
Cc1ccc(C2=N/C(=C\c3cccc(F)c3)C(=O)O2)cc1,.,-0.1%,1.3%,3.01µM*,2.4%
Clc1ccc(CSc2ncn(-c3ccccc3)n2)cc1,16.1%,1.7%,2.4%,-28.6%,1.8%
Cn1c(=O)c2c(-c3ccccc3)n3c4ccccc4nc(-c4ccccc4)c3c2n(C)c1=O,7.3%,.,.,-1.0%,.
CC(=O)N/N=C\c1cccc(OC/C=C/c2ccccc2)c1,.,?,0.447µM*,10.7µM*,0.398µM*
COc1ccc2c(=O)cc(-c3ccccc3F)oc2c1,.,?,?,21.3µM*,?
NC(=O)c1ccccc1N/C=C/C(=O)c1ccco1,11.2µM*,5.17µM*,3.16µM*,9.53µM*,?
Cn1c(Sc2nc3ccccc3n2C)nc2ccccc21,13.5%,-4.5%,1.8%,-0.2%,-4.3%
Cn1c(=O)n(CCOc2ccccc2Cl)c2ccccc21,?,?,4.47µM*,23.9µM*,?
Cc1ccc(NCc2ccccc2)cc1,1.7%,-3.9%,-3.4%,?,-1.1%
CN(C)c1ccc(N=Nc2nc3ccccc3n2C)cc1,.,-14.2%,?,0.019µM*,28.4%
CCOC(=O)c1cnn(-c2ncnc3sc(CC)cc23)c1N,13.1%,3.9%,2.8%,13.5µM*,-2.9%
COc1ccc(S(=O)(=O)CCc2nc3ccccc3s2)cc1,0.2%,-7.5%,-11.0%,0.5%,2.2%
Cc1ccccc1C(=O)NCCCc1ccccc1,12.6µM*,10.8%,29.3%,?,24.4%
CC(C)(C)C(=O)N1CCc2cc(-c3csc(N)n3)ccc21,?,?,0.0891µM*,0.239µM*,0.355µM*
CC(=O)c1ccc(S(=O)(=O)Nc2ccc(-c3ccc(N4CCCCC4)nn3)cc2)cc1,.,.,.,8.49µM*,.
Cc1cc(NC(=O)COC(=O)c2ccccc2NCCO)no1,.,8.9%,.,.,.
COc1ccc(NC(=S)Nc2ncccc2C)c(OC)c1,?,11.8%,?,9.53µM*,?
COc1ccc(OC)c(C2NC(=O)NC(C)=C2C(=O)Nc2ccc(F)cc2)c1 (stereo not drawn),9.0%,.,.,-7.3%,.
CCc1ccc(NC(=O)c2ccccc2SC)cc1,?,?,?,15.1µM*,?
O=C(/C=C\c1ccco1)Nc1nc(-c2ccccc2)cs1,?,3.2%,?,12µM*,13.3%
COc1cccc(/C=C2\SC(=S)N(N3C(=O)CCCC3=O)C2=O)c1,11.5%,1.5%,-11.1%,21.3µM*,-0.6%
Cc1ccc(N(Cc2cc(=O)[nH]c3ccccc23)C(=O)CCl)c(C)c1,.,-31.0%,-5.0%,-2.6%,-4.8%
COc1ccccc1NC(=O)c1sc2nc(-c3ccco3)ccc2c1N,18.7%,14.3%,15.2%,-19.4%,11.2%
CSc1nc2ccc(NC(=O)c3ccc(F)c(F)c3)cc2s1,15.8µM*,?,?,?,?
SMILES,SMN2 splice enh,ELG1 genotoxic,Rab9 promoter act,FLuc modulator,NPC1 promoter act
Cc1sc(N/N=C/c2cccs2)nc1-c1ccccc1,-18.8%,?,?,10.7µM*,18.2%
COc1ccccc1NC(=O)Nc1cc(NC(=O)Nc2ccccc2OC)c(C)nc1C,31.3%,?,-7.3%,-1.1%,-5.7%
CCOc1ccc(CNC(=O)Cn2c(=O)c3cccn3c3ccc(F)cc32)cc1OC,.,.,.,-5.6%,.
C[C@@]1(CCOCc2ccccc2)NC(=O)NC1=O,-5.2%[9.22 µM],.,.,.,.
O=c1[nH]cccc1-c1nc2ccccc2[nH]1,.,?,29.4%,?,?
COc1cccc(C2c3c(-c4ccccc4O)n[nH]c3C(=O)N2CCc2ccc(OC)c(OC)c2)c1 (stereo not drawn),4.2%,.,.,-11.5%,.
COc1ccc2nc3c(cc2c1)Cc1ccccc1-3,0.501µM*,.,.,.,.

# Bioassay records deposited in PubChem by National Center for Advancing Translational Sciences (NCATS).
